# Laboratory results: the supplement of paper PMC11219838
# Unmarked numbers belong to inactive results.
# Key:
# Conditions in all cases: 60 µM; 5 days; temperature: 20 °C
# Meloidogyne hapla J2 = assay: proportion of mobile M. hapla J2 relative to DMSO control (fraction of DMSO control); higher = more viable, less nematicidal, active = 0.7 or less
# Summary of the method: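 About 25 M. hapla J2 were added per 96-well well in distilled water, and compound was pinned to 60 µM final (0.6% v/v DMSO). Sealed plates were shaken at 200 rpm for 5 days at 20 °C, then 2 µL 1 M NaOH was added before microscopic mobility scoring. Mobility was divided by the mean of eight DMSO wells on the same plate, and two biological replicates were averaged.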
# [1] = tested on: Caenorhabditis elegans dauer (daf-2(e1370)); assay: proportion of mobile C. elegans dauer larvae relative to DMSO control (fraction of DMSO control); higher = more viable, less nematicidal, active = 0.63 or less; extreme values may be limits of the assay
# Summary of the method: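 The proportion of mobile worms, relative to DMSO wells, was scored by dissection microscope and averaged over two biological replicates. Worms were C. elegans dauers, about 20 per well in liquid NGM in 96-well plates, generated from synchronized larvae on MYOB plates with E. coli OP50 at 25 °C for 48 h. They were treated with compound pinned to 60 µM final (0.6% v/v DMSO) and kept in sealed plates shaken at 200 rpm for 5 days at 20 °C.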
# Ditylenchus dipsaci = assay: proportion of mobile D. dipsaci (mixed stage) relative to DMSO control (fraction of DMSO control); higher = more viable, less nematicidal, active = 0.86 or less; extreme values may be limits of the assay
# Summary of the method: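 D. dipsaci were grown on pea plants in Gamborg B-5 agar and extracted through a filter funnel into water, and about 20 worms were added per 96-well well in distilled water. Compound was pinned to 60 µM final (0.6% v/v DMSO), and sealed plates were shaken at 200 rpm for 5 days at 20 °C. After 2 µL 1 M NaOH was added, mobile worms were scored microscopically. Mobility was expressed relative to DMSO controls and averaged over two biological replicates.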
SMILES,proportion of mobile M. hapla J2 (Meloidogyne hapla J2),proportion of mobile C. elegans dauer larvae [1],proportion of mobile D. dipsaci (Ditylenchus dipsaci)
O=C(CSc1nnc(-c2ccccc2Cl)o1)NCc1ccccc1,1.04,1,1
COc1ccc(-c2noc(COc3ccccc3Cl)n2)cc1,1.04,1,1
Cc1cc(OCc2nc(-c3ccccc3)no2)ccc1Cl,0.844,1,1
O=C(Nc1ccccc1-c1nc(-c2cccnc2)no1)c1cccs1,1.02,1,1
CCOc1nc(-c2ccc(C)cc2)ccc1-c1noc(-c2ccco2)n1,0.944,1,1
COc1ccc(-c2nnc(SCC(=O)c3ccc(C)o3)o2)cc1,1,1,1
Fc1ccc(-c2noc(-c3ccc(Br)cc3)n2)cc1,1.04,1,1
CCCCCOC(=O)CSc1nnc(-c2ccc(Cl)cc2Cl)o1,0.737,1,1
COc1ccc(-c2noc(-c3ccccc3C(=O)Nc3ccc(NC(C)=O)cc3)n2)cc1,0.923,1,1
O=C(CSc1nnc(-c2ccc(Cl)cc2)o1)Nc1ccc(F)cc1,0.912,1,1
Cc1nnc(CSc2nnc(-c3ccc(Cl)cc3)o2)o1,0.926,1,1
Cc1ccc(SCc2nc(-c3cccc(C)c3)no2)cc1,1.01,1,1
CCc1ccc(OCc2nc(-c3cccc(OC)c3)no2)cc1,0.74,1,1
Clc1ccc(-c2noc(-c3ccccc3Br)n2)cc1,0.995,1,1
CC(=O)Nc1ccc(C(=O)CSc2nnc(-c3cccc(Br)c3)o2)cc1,1.01,1,1
COc1ccccc1-c1nc(-c2ccc(C)cc2)no1,1.01,1,1
CCN(Cc1ccccc1)C(=O)c1ccccc1-c1nc(-c2cccc(C)c2)no1,0.579 (active),1,1
O=C(Nc1cccc(-c2noc(COc3ccccc3)n2)c1)c1cccs1,0.847,1,1
COc1nc(-c2ccc(C)cc2)ccc1-c1noc(-c2ccc(F)cc2)n1,0.925,1,1
CC(Oc1ccc(Br)cc1)c1nc(-c2ccncc2)no1 (centres undefined),0.719,0 (active),1
Cc1cccc(-c2noc(-c3ccccc3F)n2)c1,0.874,1,1
COc1ccc(-c2nnc(SCc3ccccc3)o2)cc1,0.96,1,1
FC(F)(F)c1ccc(-c2noc(-c3ccccc3Cl)n2)cc1,1.04,1,1
